# This is part of a sample that, as a whole, favours compounds with a hit. Of some 83,000 tested, about 20% had one in any assay.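 The endpoint reported here, percent growth, reads 100 for growth as untreated, 0 for no net growth and -100 for all cells dead.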 The source made the active and inactive calls. How the source made its calls: active means growth percent below 10; inactive means the rest.
# System: MDA-MB-468 breast
# Assay: NCI-60 one-dose screen, 48 h (100 = growth as untreated, 0 = no growth, -100 = all killed)
# Conditions: 10 µM unless noted
row,Compound,growth
1,O=C(N=Nc1c(O)[nH]c2ccccc12)c1cc(-c2ccccc2)on1,109% (inactive)
2,CCOC(=O)c1cocc1C(=O)O,103% (inactive)
3,CCCCOc1ccc(/C=C2/SC(N3CCCC3)=NC2=O)cc1,93.1% (inactive)
4,O=C(Nc1ncc(Cc2cc(C(F)(F)F)ccc2Cl)s1)c1cccs1,-0.706% (active)
5,O=S(=O)(NCCCNc1nccc(-c2[nH]c(-c3ccccc3)nc2-c2ccc(Cl)c(O)c2)n1)c1cccc2ccccc12,36.7% (inactive)
6,COc1ccc(Oc2nc(Nc3ccc(N4CCOCC4)nc3)ncc2NC(=O)c2cc(OC)cc(OC)c2)cc1,82.1% (inactive)
7,O=[N+]([O-])c1cc2c(ccc3occc32)o1,-8.85% (active)
8,NC(=O)C(O)(c1ccccc1)c1ccccc1,95.1% (inactive)
9,CCCc1cc(C(N)=S)ccn1,102% (inactive)
10,CC(C)CC1NC(=O)C(CCCN)NC(=O)C(C(C)C)NC(=O)C2CCCN2C(=O)C(Cc2ccccc2)NC(=O)C(CC(C)C)NC(=O)C(CCCN)NC(=O)C(C(C)C)NC(=O)C2CCCN2C(=O)C(Cc2ccccc2)NC1=O (stereo not given),-78.1% (active)
11,CCOC(=O)C(=Cc1ccccc1F)C(=O)OCC,76.7% (inactive)
12,Cc1cc(C)cc(C(=O)Nc2cccc(C#Cc3cccc4[nH]nc(N)c34)c2)c1,43% (inactive)
13,CC1=CC(=O)C=CC1(C)C(Cl)(Cl)Cl (stereo not given),98.4% (inactive)
14,CCOC(CNCc1cc(C)c2[nH]c3ccccc3c2c1C)OCC,67.6% (inactive)
15,O=C1NC(=C(Cl)Cl)/C(=N\S(=O)(=O)NCc2ccccc2)N1,45.1% (inactive)

# Reference: PubChem BioAssay (NCI)
